Most compounds without a hit are left out; they make up all but 3% or so of the library.
PMP22 txn prim – modulates PMP22 transcription in S16 Schwann cells; S16 Pmp22-F2sN Schwann cells, FLuc/NLuc coincidence luminescence, 24 h; Potency, µM (series often up to 57.5 µM), for the others: at the highest dose activity change, negative = inhibition, hits mostly inhibitors; actives 2% (n = 43,000); AID 1508649; active means clear falling dose curves in both reporters; inconclusive means both reporters move, but less clearly or upward; inactive means either reporter flat; the % is the NLuc reporter signal; further: potency means the concentration at half of the fitted maximal effect; on the % scale 0 is the no-effect control and ±100 the full control effect
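Reporter cells (S16 Pmp22-F2sN, 500–1,000 per well) exposed to compounds for 24 h, 37C, 5% CO2; lysis with FLuc read after 10 min, then Stop&Glo and NLuc read after 10 min.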
p53null 39C kill – selectivity test: cytotoxicity in p53 null cells, nonpermissive temperature | Potency, µM (doses to about 46.1 µM), without a hit: at the top dose activity, negative = cell killing, hits mostly cytotoxic | actives 0.97% (n = 55,000) | H1299 p53-null (neo) cells, 39C, ATPlite viability, 24 h;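 further: potency means the concentration at half of the fitted maximal effect; 0% = DMSO only and -100% = full killing by 100 µM tamoxifen; nearly all actives have a fitted effect of over 50% in size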
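Luminescent ATP signal reported cell survival after H1299 lines (neo, p53 null; or p53 A138V) received up to 46 uM compound and 24 hr incubation at 39C.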
S16 F2sN tox – S16 Schwann cell cytotoxicity | S16 Pmp22-F2sN Schwann cells viability, CellTiter-Glo, 24 h | Potency, µM (titrated, usually from 57.5 µM), for inactives: at the top dose activity change, negative = cytotoxicity, most hits filed as cytotoxic | actives 0.48% (n = 43,000); further: potency means the concentration at half of the fitted maximal effect; on the % scale 0 is the no-effect control and ±100 the full control effect; nearly all actives have a fitted effect of over 65% in size
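Viability was measured by CellTiter-Glo luminescence (15 min, room temperature). This followed 24 h at 37 °C of compound exposure (23 nL pin transfer) in S16 Pmp22-F2sN Schwann cells, 500-1,000 per well.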
pS6 MEF inh – mTORC1 pathway inhibition measured by phospho-rpS6; Tsc2-/- p53-/- MEF, phospho-rpS6 immunofluorescence/PI, 24 h; AID 493208; Potency, µM (series often up to 38.3 µM), inactives show top-dose activity change, negative = inhibition, most hits filed as inhibitors; actives 0.78% (n = 44,000);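 further: potency means the concentration at half of the fitted maximal effect; plate controls were DMSO for no effect and rapamycin for full effect; nearly all actives have a fitted effect of over 50% in size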
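Cell-based qHTS: Tsc2-/- p53-/- MEF, 24 h cpd, 37 °C; fix/perm, anti-phospho-S6 Alexa-488 + PI; Acumen 488 nm scan; pS6/PI ratio, % positive cells; rapamycin 7.5 nM = inhibition ref; PI count = viability.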
SKOV3 invasion – inhibitors of ovarian cancer cell adhesion and invasion in omental model | Potency, µM (series often up to 45.8 µM), for the others: at the top dose activity change, negative = inhibition, usual class: inhibitors | AID 1963576 | actives 0.1% (n = 46,000) | SKOV3ip1-GFP adhesion/invasion on 3D omental model, fluorescence;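 further: potency means the concentration at half of the fitted maximal effect; plate controls were DMSO wells for no effect and tomatine positive control wells for full effect; nearly all actives have a fitted effect of over 65% in size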
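qHTS, 4-pt dose (0.36-46 umol/L); SKOV3ip1-GFP, 1,200 cells/well, no FBS; primary omental fibroblast/mesothelial co-culture 48 h pre-grown; 2 h RT + 16 h 37 C; PBS wash, 4% PFA; GFP count 488/509 nm.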
p53null 32C tox – selectivity test: cytotoxicity in p53 null cells, permissive temperature; H1299-neo p53 null cells, ATP luminescence, 24 h, 32C; Potency, µM (doses to about 46.1 µM), for inactives: at the highest dose activity change, negative = cytotoxicity, most hits filed as cytotoxic; actives 0.62% (n = 55,000);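 further: potency means the concentration at half of the fitted maximal effect; 0% = DMSO only and -100% = full killing by 100 µM tamoxifen; nearly all actives have a fitted effect of over 55% in size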
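H1299-neo, 600 cells/well; overnight 37C; cpd up to 46 uM, 24 h at 32C; ATPlite luminescence after 20 min RT; normalized to DMSO (0%) and tamoxifen 100 uM (100% kill); Hill-fit AC50.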
NLuc saturating – counter-screen for PMP22 expression modulators: NanoLuc inhibition, saturating substrate. actives 4% (n = 690). AID 1508638. Potency, µM (highest dose often 57.5 µM), for inactives: at the top dose activity change, negative = inhibition, most hits filed as inhibitors. shares compounds with PMP22 txn prim. Secreted NLuc enzyme (filtered S16 cell medium), Nano-Glo luminescence; further: potency means the concentration at half of the fitted maximal effect; on the % scale 0 is the no-effect control and ±100 the full control effect
NLuc Km ctr – inhibits NanoLuc under Km conditions, PMP22 counter-screen. shares compounds with PMP22 txn prim. secreted NLuc enzyme, coelenterazine luminescence, Km conditions. Potency, µM (titrated, usually from 57.5 µM), for the others: at the top dose activity change, negative = inhibition, usual class: inhibitors. actives 5% (n = 690); further: potency means the concentration at half of the fitted maximal effect; on the % scale 0 is the no-effect control and ±100 the full control effect
FLuc ctr PMP22 – firefly luciferase enzyme inhibition artifact for PMP22 screen; shares compounds with PMP22 txn prim; purified P. pyralis FLuc, luminescence, 10 min; Potency, µM (titrated, usually from 57.5 µM), for the others: at the top dose activity, negative = inhibition, actives largely listed as inhibitors; 690 tested, under 10 active; AID 1508640; further: % of control where 0% means no effect
Target sequence (P08659 whole entry, looked up): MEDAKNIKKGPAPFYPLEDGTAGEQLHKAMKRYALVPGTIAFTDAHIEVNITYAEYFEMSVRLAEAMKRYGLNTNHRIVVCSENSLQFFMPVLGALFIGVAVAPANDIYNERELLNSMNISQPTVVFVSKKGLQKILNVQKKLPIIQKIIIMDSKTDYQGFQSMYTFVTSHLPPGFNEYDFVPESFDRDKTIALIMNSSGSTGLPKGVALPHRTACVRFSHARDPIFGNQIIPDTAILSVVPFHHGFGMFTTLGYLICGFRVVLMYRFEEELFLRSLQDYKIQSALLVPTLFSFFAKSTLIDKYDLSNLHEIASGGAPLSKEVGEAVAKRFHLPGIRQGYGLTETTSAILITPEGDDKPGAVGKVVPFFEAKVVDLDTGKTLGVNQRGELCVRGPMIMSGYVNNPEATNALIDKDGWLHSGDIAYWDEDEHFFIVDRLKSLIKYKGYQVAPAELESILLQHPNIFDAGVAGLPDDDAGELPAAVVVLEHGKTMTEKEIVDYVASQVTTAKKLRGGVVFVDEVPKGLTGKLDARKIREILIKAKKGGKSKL
S16 viab conf – S16 Schwann cell cytotoxicity, confirmatory; actives 7% (n = 690); shares compounds with PMP22 txn prim; Potency, µM (series often up to 57.5 µM), without a hit: at the highest dose activity change, negative = viability loss, actives largely listed as cytotoxic; S16 Schwann cells viability, CellTiter-Glo ATP luminescence, 24 h; further: potency means the concentration at half of the fitted maximal effect; on the % scale 0 is the no-effect control and ±100 the full control effect
PMP22 txn conf – confirmation of modulators of PMP22 gene transcription in S16 cells. shares compounds with PMP22 txn prim. S16 Schwann cells Pmp22-F2sN, dual luciferase, 24 h. Potency, µM (highest dose often 57.5 µM), for inactives: top-dose activity change, negative = inhibition, most hits filed as inhibitors. actives 22% (n = 690). AID 1508646; active means clear falling dose curves in both reporters; inconclusive means both reporters move, but less clearly or upward; inactive means either reporter flat; the % is the FLuc reporter signal; further: potency means the concentration at half of the fitted maximal effect
PMP22 prot conf – rat PMP22 protein level modulation, confirmatory. shares compounds with PMP22 txn prim. S16 Schwann cells Pmp22-HiBiT, luminescence, 48 h. Potency, µM (doses to about 27.9 µM), for the others: at the highest dose activity change, negative = inhibition, most hits filed as inhibitors. AID 1508647. 95 tested, under 10 active
Starred values were filed as active, the others as inactive; i = inactive; u = inconclusive; x = no result given. Unless noted, the call rests on the fitted dose curve; in most records, active means well fitted curve in the direction sought with a large enough effect; inconclusive means small, poorly fitted or top-dose-only effect, or another doubt; inactive means no such curve, though single readings can be large; an effect the other way counts as inactive or inconclusive.

SMILES | PMP22 txn prim | p53null 39C kill | S16 F2sN tox | pS6 MEF inh | SKOV3 invasion | p53null 32C tox | NLuc saturating | NLuc Km ctr | FLuc ctr PMP22 | S16 viab conf | PMP22 txn conf | others
Cc1nn(-c2ccccc2)c2c1N(CCCC(=O)NCc1ccccc1)C(=O)CS2 | u | 0% | u | -4% | i | 8% | x | x | x | x | x
CC1=C[C@@H]2[C@@H]([C@@H](O)C[C@@]3(C)[C@H]2C[C@@H](C)[C@]3(O)C(=O)CO)[C@@]2(C)Cc3cnn(-c4ccccc4)c3C=C12 | x | x | x | x | -18% | x | x | x | x | x | x
CC(=O)c1ccc(NC(=O)CSC2=Nc3ccccc3N=C(c3ccc(F)cc3)C2)cc1 | 15µM* | 41% | u | 4% | 16% | -5% | u | u | 0% | -6% | u
COc1ccc(Cl)cc1NC(=O)CSc1nc2ccccc2nc1N1CCCCC1 | 13µM* | -9% | 8% | -1% | 4% | -7% | -9% | 9% | -4% | -9% | -33%
CCOc1ccc(CCNC(=O)c2ccc(Nc3nc4ccccc4n4nnnc34)cc2)cc1OCC | u | -9% | -27% | -1% | -28% | -3% | x | x | x | x | x
Cc1cnc(NC(=O)CSc2ncn(-c3ccccc3)n2)s1 | x | -5% | x | x | x | 0% | x | x | x | x | x
Cc1ccc(NC(=O)CSc2nc(-c3ccc(F)cc3)nc3c2Cc2c(CO)cnc(C)c2O3)cc1C | 9% | u | 0% | -1% | 13% | -7% | x | x | x | x | x
CN(c1ncccc1CNc1nc(Nc2ccc3c(c2)CC(=O)N3)ncc1C(F)(F)F)S(C)(=O)=O | x | x | x | x | 24% | x | x | x | x | x | x
CN(C)CCNC(=O)c1ccc(Cn2c(SCc3ccc(F)cc3)nc3cccnc32)cc1 | 10% | -10% | -18% | -6% | -17% | -11% | x | x | x | x | x
Cc1ccc(-c2cc3ncc4c(n3n2)-c2ccccc2OC4)cc1 | 1% | x | -5% | -9% | -3% | x | x | x | x | x | x
COc1ccc(Nc2cc(-c3cnc(N)nc3)nc(N3CCOCC3)n2)cn1 | x | x | x | x | -15% | x | x | x | x | x | x

Compound activity: PubChem, National Center for Advancing Translational Sciences (NCATS)
